Laboratory results as given in PubChem BioAssay (NCI).
This is part of a sample that, as a whole, favours compounds with a hit. Of some 79,000 tested, about 15% had one in any assay. A number with no mark means an inactive call. Calls of active or inactive are those of the source. Rule as the data show it: active = growth inhibition above about 70%; inactive = the rest.

Tests used:
[1] = NCI Yeast Anticancer Drug Screen. Data for the rad50 strain (AID 155);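 also: 0% = growth of vehicle-only cultures of the same strain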; conditions: S. cerevisiae rad50 strain growth inhibition, active compounds read high
Method in brief: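 Vehicle-treated cultures provide the reference for the growth inhibition reported for compound-exposed, repair-deficient yeast.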

[2] = NCI Yeast Anticancer Drug Screen. Data for the mec2-1 strain (AID 157); conditions: S. cerevisiae mec2-1 strain, active compounds read high
Method in brief: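 Strain: mec2-1 (DNA repair/cell cycle alteration). Compound exposure, then growth measured; inhibition expressed relative to vehicle.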

[3] = NCI Yeast Anticancer Drug Screen. Data for the sgs1 mgt1 strain (AID 161);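 also: 0% = growth of cultures given vehicle only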; conditions: S. cerevisiae sgs1 mgt1 strain, active compounds read high
Method in brief: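 Mutant yeast exposed to compound; growth scored against vehicle-only wells.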

[4] = NCI Yeast Anticancer Drug Screen. Data for the cln2 rad14 strain (AID 165);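 also: 0% = growth equal to vehicle treated cultures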; conditions: S. cerevisiae cln2 rad14 strain, active compounds read high
Method in brief: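 Compounds are applied to the cln2 rad14 yeast strain, and growth is then compared with that of vehicle-treated cultures to give inhibition.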

[5] = NCI Yeast Anticancer Drug Screen. Data for the bub3 strain (AID 167); conditions: S. cerevisiae bub3 mutant strain, active compounds read high
Method in brief: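 Mutant yeast screening strain plus compound; vehicle-treated cultures serve as the 0% inhibition reference.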

[6] = NCI Yeast Anticancer Drug Screen. Data for the mlh1 rad18 strain (AID 175); conditions: S. cerevisiae mlh1 rad18 strain growth inhibition, active compounds read high
Method in brief: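 Read-out is yeast growth inhibition, calculated against vehicle-only controls. The compound was applied to a strain engineered with DNA damage repair alterations.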

[7] = at 5.0 µM (retest, dose inferred, filed as 0.5)
[8] = at 50.0 µM (retest, dose inferred, filed as 5.0)

Row | Structure (SMILES) | growth inhibition [1, 7] | growth inhibition [1, 8] | growth inhibition ([1]; at 50.0 µM) | growth inhibition [2, 7] | growth inhibition [2, 8] | growth inhibition ([2]; at 50.0 µM) | growth inhibition [3, 7] | growth inhibition [3, 8] | growth inhibition ([3]; at 50.0 µM) | growth inhibition [4, 7] | growth inhibition [4, 8] | growth inhibition ([4]; at 50.0 µM) | growth inhibition [5, 7] | growth inhibition [5, 8] | growth inhibition ([5]; at 50.0 µM) | growth inhibition [6, 7] | growth inhibition [6, 8] | growth inhibition ([6]; at 50.0 µM)
1 | CC(=O)Nc1cccc(C(=O)O)c1 | 6% | -2% | 1.3% | -1% | -4% | 0% | -5% | 1% | 5.75% | 4% | -1% | 39.9% | 4% | 7% | 8.6% | 1% | -3% | -16.6%
2 | O=C(N/C(=C\c1cc(Cl)ccc1Cl)c1nc2ccc(Cl)cc2[nH]1)c1ccccc1 | 29% | 87% (active) | 93.2% (active) | 17% | 82% (active) | 96.5% (active) | 28% | 81% (active) | 93.8% (active) | 39% | 84% (active) | 91.9% (active) | 31% | 87% (active) | 94.7% (active) | 14% | 81% (active) | 96.5% (active)
3 | FC(F)(F)c1ccc(NC(=S)SCc2ccc3c(c2)OCO3)cc1 | -5% | 0% | 74.5% (active) | -5% | -1% | 95% (active) | -3% | 25% | 93.3% (active) | -11% | -15% | 86.3% (active) | -8% | -6% | 87% (active) | -8% | 24% | 93.2% (active)
4 | N#CC1CCCC(Cc2ccccc2)(c2ccccc2)C1=O (stereo not given) | -4% | 93% (active) | 98.8% (active) | -3% | 95% (active) | 98.1% (active) | -2% | 95% (active) | 98.3% (active) | -1% | 70% (active) | 95% (active) | 10% | 96% (active) | 98.7% (active) | -6% | 96% (active) | 97.6% (active)
5 | C=C1C(=O)C23CC[C@H]4C(C)(CCC[C@]4(C)C(=O)O)[C@@H]2CCC1C3 (stereo not given in full) | 94% (active) | 99% (active) | 90.5% (active) | 96% (active) | 99% (active) | 93.7% (active) | 93% (active) | 99% (active) | 93% (active) | 72% (active) | 99% (active) | 88.3% (active) | 95% (active) | 99% (active) | 92% (active) | 97% (active) | 99% (active) | 92.7% (active)
6 | Cc1ccc2c(c1)-c1c(c3c(c4c1-c1cc(C)ccc1CC4)C(=O)OC3=O)CC2 | 14% | 72% (active) | 43.9% | 10% | 43% | 16.7% | 2% | 59% | 12.2% | 14% | 41% | 3.45% | 4% | 47% | 7.65% | 9% | 56% | 36.5%
7 | O=S(=O)(Nc1nccs1)c1ccc(N=Cc2cn(Cc3ccccc3)c3ccccc23)cc1 | 3% | 53% | 82.3% (active) | -3% | 7% | 36.4% | 3% | 57% | 85.9% (active) | 9% | 11% | 27.4% | 1% | 8% | 9.5% | 5% | 38% | 52.4%
8 | CCC[CH2][Sn]([CH2]CCC)([O]C(=O)c1cc(OC)c(OC)cc1OC)[O][Sn]([CH2]CCC)([CH2]CCC)[O]C(=O)c1cc(OC)c(OC)cc1OC | 94% (active) | 97% (active) | 88.5% (active) | 96% (active) | 98% (active) | 91% (active) | 96% (active) | 99% (active) | 91.5% (active) | 92% (active) | 98% (active) | 90.2% (active) | 97% (active) | 98% (active) | 90.5% (active) | 96% (active) | 97% (active) | 89% (active)
9 | c1ccc(CCC2=Nc3ccccc3CO2)cc1 | -160% | -155% | 7.75% | -48% | -56% | -6.5% | -64% | -63% | 12.2% | -67% | -87% | 13.3% | -68% | -69% | -18.7% | -126% | -124% | -8.4%
10 | Cc1noc(NS(=O)(=O)c2ccc(NCc3c4ccccc4nc4cc(Cl)ccc34)cc2)c1C | 4% | -13% | 98.5% (active) | 4% | -7% | 98.9% (active) | 5% | -6% | 98.5% (active) | 1% | -3% | 98.2% (active) | 9% | -3% | 98.2% (active) | 3% | -5% | 98.3% (active)
